Consider 15 molecules from PubChem BioAssay (EPA / NIEHS).

Structures are written as SMILES. Inconclusive results are not listed. The source holds several records for some structures; these can differ, active in one and inactive in another. Active and inactive are the calls of the source. How the source made its calls, unless noted: active means hit-call score of the fitted dose curve at least 0.9, where 1 is the maximum; inconclusive means response in the unintended direction; inactive means score below 0.9.

The target in assay [1] is Cellular tumor antigen p53 (Homo sapiens) (UniProt P04637). The assay can be described thus: TOX21_p53_BLA_p2_ratio: Tox21 HCT-116 p53 Agonism Beta-lactamase Assay, Ratio, Phase 2 (AID 2283592). In a few lines:
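HCT116 p53-bla; 4000 cells/well; 5 h pre-incubation; cpd in DMSO, 217-fold dilution; 16 h 37C/5% CO2; CCF4-AM 2 h RT; Ex 405, Em 460/530 ratio; DMSO = baseline; positive fitting direction.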

Assay [2] is described as follows: TOX21_p53_BLA_p4_viability: Viability Assessment in the Tox21 HCT-116 p53 Agonism Beta-lactamase Assay, Phase 4 (AID 2283597).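 Further: hits lower the luminescence signal meaning cytotoxicity.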 The method, boiled down: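 Cells plated, 5 h pre-incubation; DMSO compounds pinned (217-fold dilution); 16 h, 37C/5% CO2; CCF4-AM 2 h RT; CellTiter-Glo 30 min RT; luminescence read.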
In assay [3] the target is Cellular tumor antigen p53 (Homo sapiens) (UniProt P04637). The assay can be described thus: TOX21_p53_BLA_p5_ratio: Tox21 HCT-116 p53 Agonism Beta-lactamase Assay, Ratio, Phase 5 (AID 2283599). The method, boiled down: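 Beta-lactamase reporter ratio (blue 460 nm over green 530 nm, 405 nm excitation) after 2 h CCF4-AM loading, in HCT-116 cells exposed 16 h at 37 C to compounds pinned at 217-fold dilution. Increases relative to DMSO baseline scored.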

The target is the same in assay [4]. The assay can be described thus: TOX21_p53_BLA_p4_ratio: Tox21 HCT-116 p53 Agonism Beta-lactamase Assay, Ratio, Phase 4 (AID 2283601). In a few lines: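 Signal is the blue/green (460nm/530nm) ratio of cleaved versus uncleaved CCF4-AM substrate, read after 2 h substrate loading. Cells were HCT116 carrying the p53-responsive beta-lactamase reporter, dosed 16 h at 37C, 5% CO2; CellTiter-Glo measured in parallel.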

The nature of assay [5]: TOX21_p53_BLA_p3_viability: Viability Assessment in the Tox21 HCT-116 p53 Agonism Beta-lactamase Assay, Phase 3 (AID 2283593).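 Further: cells exposed to compound for 16 h before reading.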 The method, boiled down: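 Cellular ATP was quantified by CellTiter-Glo luminescence, read after 30 min at room temperature. Beforehand, HCT116 cells (4000/well) received compound 5 h post-seeding, 217-fold diluted from DMSO, then incubated 16 h at 37C.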

Assay [6] can be described thus: TOX21_p53_BLA_p5_viability: Viability Assessment in the Tox21 HCT-116 p53 Agonism Beta-lactamase Assay, Phase 5 (AID 2283600). The method, boiled down: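 4000 cells/well; 5 h pre-incubation; DMSO compounds pin-transferred, 217-fold dilution; 16 h, 37C/5% CO2; CCF4-AM 2 h RT; CellTiter-Glo 30 min RT; luminescence.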
Assay [7] can be described thus: CCTE_Shafer_MEA_dev_firing_rate_mean: CCTE's Neural Network Formation Assay for Mean Firing Rate, Shafer Lab (AID 2284031; active means hit-call score of the fitted dose curve at least 0.9, where 1 is the maximum; inactive means score below 0.9). In a few lines: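 Primary rat cortical neurons on 48-well MEA plates, exposed from plating day 0 with dosing renewed on DIV 5 and 9. Mean well firing rate over active electrodes, recorded days 5, 7, 9, 12, summarised as trapezoidal AUC.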
A short description of assay [8]: CCTE_Shafer_MEA_dev_per_burst_spike_percent: CCTE's Neural Network Formation Assay for Percent of Spikes in a Burst, Shafer Lab (AID 2284032; active means hit-call score of the fitted dose curve at least 0.9, where 1 is the maximum; inactive means score below 0.9). In a few lines:
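Rat primary cortical neurons on 16-electrode MEA wells, dosed from plating day 0 for 12 days with renewal on DIV 5 and 9; spikes-in-bursts percentage averaged over bursting electrodes, collapsed as AUC across days 5, 7, 9, 12; loss direction versus DMSO.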

Assay [9] can be described thus: CCTE_Shafer_MEA_dev_burst_rate: CCTE's Neural Network Formation Assay for Burst Rate, Shafer Lab (AID 2284042; active means hit-call score of the fitted dose curve at least 0.9, where 1 is the maximum; inactive means score below 0.9). In a few lines:
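Developmental network assay measuring how 12-day exposure of rat cortical neuron cultures alters bursting on extracellular MEA recordings. Values are AUC of well-mean burst rate across four recording days, relative to DMSO vehicle.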

A short description of assay [10]: CCTE_Shafer_MEA_dev_bursting_electrodes_number: CCTE's Neural Network Formation Assay for Number of Bursting Electrodes, Shafer Lab (AID 2284043). In a few lines:
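Read-out is the per-well number of electrodes bursting at least once every 2 minutes, recorded on days 5, 7, 9 and 12 and collapsed by trapezoidal area under the curve. Cultures were primary rat cortical neurons on MEA plates, treated continuously from plating.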

A short description of assay [11]: CCTE_Shafer_MEA_dev_per_burst_interspike_interval: CCTE's Neural Network Formation Assay for Burst Interspike Interval, Shafer Lab (AID 2284044; active means hit-call score of the fitted dose curve at least 0.9, where 1 is the maximum; inactive means score below 0.9;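 further: mean spike spacing inside bursts as AUC over recordings on days 5 7 9 12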). The method, boiled down:
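Neurons from rat cortex plated onto PEI-coated MEA wells with laminin […] at 1.5 x 10^5 cells/well, then treated from day 0. Media and compound fully replaced on DIV 5 and 9. Extracellular spontaneous firing recorded four times; interspike interval per burst summarised as AUC.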

Assay [12] can be described thus: CCTE_Shafer_MEA_dev_burst_duration_mean: CCTE's Neural Network Formation Assay for Mean Burst Duration, Shafer Lab (AID 2284045; active means hit-call score of the fitted dose curve at least 0.9, where 1 is the maximum; inactive means score below 0.9). In a few lines:
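Read-out: average first-to-last-spike interval within single-electrode bursts, averaged over bursting electrodes per well, then summarised as area under the curve across days 5, 7, 9 and 12. Developing rat cortical networks were exposed from day 0.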

The nature of assay [13]: CCTE_Shafer_MEA_dev_interburst_interval_mean: CCTE's Neural Network Formation Assay for Mean Interburst Interval, Shafer Lab (AID 2284046; active means hit-call score of the fitted dose curve at least 0.9, where 1 is the maximum; inactive means score below 0.9;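 further: well-mean interburst interval of bursting electrodes as AUC over four recording days; curve fitted for decrease in interburst interval relative to DMSO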). The method, boiled down:
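Network formation assay in primary rat cortical cultures, exposed from DIV 0 to 12. Mean interburst interval per well, integrated as AUC over four recordings.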

Assay [14] in a line: CCTE_Shafer_MEA_dev_inter_network_spike_interval_mean: CCTE's Neural Network Formation Assay for Mean Inter-network Spike Interval, Shafer Lab (AID 2284047; active means hit-call score of the fitted dose curve at least 0.9, where 1 is the maximum; inactive means score below 0.9). The method, boiled down:
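Compound was given at plating to primary rat cortical neurons and renewed with full medium changes on DIV 5 and 9. Extracellular activity was recorded on days 5, 7, 9, 12; AUC values were fitted for loss relative to DMSO control.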

A short description of assay [15]: CCTE_Shafer_MEA_dev_network_spike_number: CCTE's Neural Network Formation Assay for Number of Network Spikes, Shafer Lab (AID 2284048; active means hit-call score of the fitted dose curve at least 0.9, where 1 is the maximum; inactive means score below 0.9;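 further: synchronized bursts across electrodes counted on days 5 7 9 12 and integrated as AUC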). The method, boiled down:
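Developing networks of primary rat cortical neurons are treated over 12 days starting at plating, with media and compound fully replaced on DIV 5 and 9. Network spike counts from four recording days are integrated as trapezoidal AUC.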

The nature of assay [16]: CCTE_Shafer_MEA_dev_network_spike_peak: CCTE's Neural Network Formation Assay for Mean Number of Electrodes in Network Spike, Shafer Lab (AID 2284049; active means hit-call score of the fitted dose curve at least 0.9, where 1 is the maximum; inactive means score below 0.9). In a few lines: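 Rat cortical primary culture, 1.5 x 10^5 cells/well, 48-well MEA (16 electrodes/well). Dosing day 0 through DIV 12, full media/compound exchange DIV 5, 9. AxIS adaptive spike detection; AUC over days 5/7/9/12; loss-of-signal vs DMSO.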

The nature of assay [17]: CCTE_Shafer_MEA_dev_spike_duration_mean: CCTE's Neural Network Formation Assay for Mean Spike Duration, Shafer Lab (AID 2284051; active means hit-call score of the fitted dose curve at least 0.9, where 1 is the maximum; inactive means score below 0.9;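 further: mean network spike duration pooled as area under curve over DIV 5 to 12 recordings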). In a few lines:
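With DMSO as baseline, loss of mean network spike duration was scored from extracellular recordings of rat cortical neurons on MEA plates. Exposure spanned plating to DIV 12; the four recording days were collapsed into one AUC value.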

Assay [18] in a line: CCTE_Shafer_MEA_dev_network_spike_duration_std: CCTE's Neural Network Formation Assay for Standard Deviation of Network Spike Duration, Shafer Lab (AID 2284052; active means hit-call score of the fitted dose curve at least 0.9, where 1 is the maximum; inactive means score below 0.9;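 further: area under curve of spike duration SD across recording days 5 to 12; hits are decreases in network spike duration SD versus DMSO vehicle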). In a few lines: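 Developing networks of rat cortical neurons were exposed over twelve days in vitro on 48-well MEA plates. Trapezoidal AUC of recordings (DIV 5–12) was analysed for signal loss relative to DMSO vehicle.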

Assay [19] in a line: CCTE_Shafer_MEA_dev_per_network_spike_spike_number_mean: CCTE's Neural Network Formation Assay for Mean Number of Spikes in a Network Spike, Shafer Lab (AID 2284053; active means hit-call score of the fitted dose curve at least 0.9, where 1 is the maximum; inactive means score below 0.9). In a few lines:
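First, rat cortical cells (1.5 x 10^5/well) were seeded onto MEA wells; second, dosing began at plating and was refreshed on DIV 5 and 9; finally, network-spike spike counts across DIV 5–12 were summarized as AUC.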

Assay [20] can be described thus: CCTE_Shafer_MEA_dev_per_network_spike_spike_percent: CCTE's Neural Network Formation Assay for Percent of Spikes in a Network Spike, Shafer Lab (AID 2284054; active means hit-call score of the fitted dose curve at least 0.9, where 1 is the maximum; inactive means score below 0.9). In a few lines:
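Rat primary cortical cultures, 1.5 x 10^5 cells/well on MEA. Continuous compound exposure d0–12, medium/compound renewed DIV 5, 9. Network-spike spike % (0.05 s peak window), AUC over 4 recordings, DMSO baseline.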

Assay [21] can be described thus: CCTE_Shafer_MEA_dev_LDH: CCTE's Lactate Dehydrogenase Assay for Cytotoxicity in the Neural Network Formation Assay, Shafer Lab (AID 2284068).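 Further: exposure for twelve days from plating with re-dosing on DIV 5 and 9.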 In a few lines:
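Developing rat cortical networks on MEA plates are exposed to compound for 12 days from plating. LDH activity is measured spectrophotometrically, with DMSO as baseline.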

Assay [22] is described as follows: CCTE_Shafer_MEA_dev_AB: CCTE's Alamar Blue Assay for Cytotoxicity in the Neural Network Formation Assay, Shafer Lab (AID 2284083).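 Further: resazurin reduction fluorescence as viability of cultured neurons; twelve days of exposure from plating with re-dosing on DIV 5 and 9.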 In a few lines: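 Cytotoxicity companion to the developmental MEA: primary rat cortical neurons, 12-day exposure starting day 0, compound refreshed DIV 5 and 9; resazurin fluorescence, fitted against DMSO vehicle.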
The nature of assay [23]: CCTE_Shafer_MEA_dev_mutual_information_norm: CCTE's Neural Network Formation Assay for Mutual Information Normalization, Shafer Lab (AID 2284091; active means hit-call score of the fitted dose curve at least 0.9, where 1 is the maximum; inactive means score below 0.9). The method, boiled down:
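Developing rat cortical networks on 16-electrode MEA wells are treated throughout formation (DIV 0–12). Shared electrode information is recorded four times, converted to area-under-curve, and fitted for decreases against DMSO vehicle.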

For assay [24], the target named is Cellular tumor antigen p53 (Homo sapiens) (UniProt P04637). The assay is described as follows: TOX21_p53_BLA_p3_ratio: Tox21 HCT-116 p53 Agonism Beta-lactamase Assay, Ratio, Phase 3 (AID 2283596). The method, boiled down:
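HCT116 p53-bla cells (4000/well) given compound in DMSO (217-fold dilution) after 5 h, incubated 16 h at 37C. CCF4-AM substrate 2 h at room temperature; 460/530 nm emission ratio, gain fitted against DMSO.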

Sequence of Cellular tumor antigen p53 (Homo sapiens) (P04637 whole entry, looked up): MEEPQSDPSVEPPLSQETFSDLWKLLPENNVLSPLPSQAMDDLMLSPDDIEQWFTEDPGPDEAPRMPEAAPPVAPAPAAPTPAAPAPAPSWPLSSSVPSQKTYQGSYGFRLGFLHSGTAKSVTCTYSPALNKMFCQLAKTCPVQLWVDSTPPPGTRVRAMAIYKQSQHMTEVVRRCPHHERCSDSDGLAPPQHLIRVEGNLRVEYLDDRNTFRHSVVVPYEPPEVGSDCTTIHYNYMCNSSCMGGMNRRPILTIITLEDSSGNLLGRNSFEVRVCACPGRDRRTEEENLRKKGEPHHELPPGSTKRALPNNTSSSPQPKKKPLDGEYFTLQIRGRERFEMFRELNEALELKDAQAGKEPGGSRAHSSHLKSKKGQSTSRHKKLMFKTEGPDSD

On to `C=CCN1C[C@H](C)N([C@H](c2ccc(C(=O)N(CC)CC)cc2)c2cccc(OC)c2)C[C@H]1C`, for which the result in assay [1], in assay [2], in assay [3] and in [4] was inactive.
The term AC50 denotes the midpoint of the concentration-response curve, whichever way the signal moves. In the case of `CCOP(=O)(O)OCC` (tested in a mixture with another compound), the half-maximal activity concentration (AC50) in assay [5] is 28.7 µM (active); in assay [2], 83 µM (active); in [6], 85.2 µM (active). For the same molecule, the call in assay [5], in assay [6], in [7], in [8], in [9] and in assay [10] was inactive. Moreover, the call in assay [11], in assay [12], in assay [13], in assay [14], in assay [15] and in assay [16] was inactive. Further, the molecule was called inactive in [17], in assay [18], in assay [19], in [20], in assay [21] and in assay [22]. Besides, the outcome in assay [23] was inactive.
For the molecule `O=C(O)C(Cl)(Cl)Br`, the outcome in assay [1], in assay [2], in [3] and in [4] was inactive.
In the case of `CC(C)(C#N)C(C)(C)C#N`, the molecule was classed as inactive in [5], in assay [24], in assay [2], in assay [3], in assay [6] and in assay [4].
As for `CCCCC/C=C\C/C=C\C/C=C\C/C=C\CCCC(=O)NCC(=O)O`, the result in [1], in [2], in assay [3], in assay [6] and in [4] was inactive.
As to `Oc1ccc2c3c1O[C@H]1[C@@H](O)C=C[C@H]4[C@H](C2)NCC[C@@]341`, the molecule was called inactive in assay [5], in [24], in [2], in assay [3] and in [6].
In the case of `O=C(C[C@@H]1NCCC[C@H]1O)Cn1cnc2cc(Br)c(Cl)cc2c1=O`, the molecule was classed as inactive in [5], in [2], in [6] and in assay [4].
For the molecule `C=CCBr`, the outcome in [5], in assay [24] and in assay [3] was inactive.
Turning to `O=C1C(=O)c2cccc3cccc1c23`, the outcome in [5] and in assay [3] was inactive. The AC50 is 33 µM (active) in assay [2] and 9.63 µM (active) in assay [4].
As for `CCC(=O)O[C@@](Cc1ccccc1)(c1ccccc1)[C@@H](C)CN(C)C`, the outcome in assay [5], in [24], in [2], in assay [3], in assay [6] and in assay [4] was inactive.
Turning to `Cc1ccc(Cl)c(O)c1`, the result in [5], in [24], in [3], in assay [6] and in assay [4] was inactive.
As for `CC(C)(C)C(=O)C(Cl)Cl`, the molecule was called inactive in assay [5], in assay [24], in assay [3] and in assay [4].
As to `C[N+](C)(C)CCCl`, the result in assay [5], in assay [24] and in assay [4] was inactive.
On to `O=[N+]([O-])c1cccc2cccnc12`, for which the molecule was called inactive in [5], in assay [3], in [6] and in assay [4].
In the case of `c1cc2c(c(NC3=NCCN3)c1)CCCC2`, the result in assay [5], in assay [24], in assay [3], in [6] and in assay [4] was inactive.
